From the supplement of paper PMC11150407 come the findings set out here.

“And” between values parts separate entries of the source, which are not always exact repeats. Equal entries are not always repeated. The whole screen tested about 2,100 compounds, of which about 180 (8.6%) showed an effect of 50% or more. The list comes from a sample in which strong results are over-represented; it also holds similar structures and randomly drawn compounds.

In this assay the test system is MOLM1 and UCSD/AML1 (averaged). The experiment in a line: cell viability relative to DMSO control (POC); higher = less growth inhibition. Particulars: 1 µM; 72 h. The method, then:
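Primary viability screen in the 3q26 EVI1-high AML cell lines MOLM1 and UCSD/AML1 (1.5e3 cells/well, 384-well), compounds at 1 uM for 72 h. ATP CellTiter-Glo read-out given as percent of viable cells over DMSO control (POC), averaged over duplicates. DMSO was the negative control and 5 uM etoposide the positive control. This mapping covers the MicroSource Spectrum and Selleck anticancer libraries (drug names).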
With `COC(=O)C[C@H]1C(C)(C)[C@@H](OC(C)=O)[C@@H]2CC3=C4CC(=O)O[C@@H](c5ccoc5)[C@]4(C)CC[C@@H]3[C@@]1(C)C2=O`, the cell viability was 103%. As to `COC(=O)c1c(C)cc(O)cc1O`, the cell viability was determined as 98.5%. The same measure for `CCCCCCCCCCCCC[N+](C)(C)Cc1ccccc1`: 25.7%; for `Cc1cc(C(C)(C)CC(C)(C)C)ccc1OCCOCC[N+](C)(C)Cc1ccccc1`: 88.2%. On to `CC(C)(C)CC(C)(C)c1ccc(OCCOCC[N+](C)(C)Cc2ccccc2)cc1`, for which the cell viability is 97.1%.

As to `Cc1ccc(C(C)C)cc2c(C)ccc1-2`, the cell viability is 84.7%. In the case of `COc1ccc(-c2cc(=O)c3c(O)c(OC)c(OC)c(OC)c3o2)cc1OC`, the cell viability came to 80.2%. On to `O=C(CCCCCCC(=O)Nc1ccccc1)NO` [Vorinostat (SAHA)], for which the cell viability stood at 22%.

For the compound `O=C(Nc1ccccc1)Nc1ccccc1`, the cell viability was 87.7%. The value for `O=C(Nc1ccccc1)c1ccccc1O` was 97.1%; that for `O=c1c(O)c(-c2ccccc2)oc2cccc(O)c12` was 93.1%.

With `CCC(CCC(C)C1CCC2C3CCC4CC(O)CCC4(C)C3CCC12C)C(C)C` (centres undefined), the cell viability came to 89.6%.

`C=C1C(N)CC2CC1C2(C)C` (stereo not drawn) [3-AMINO-beta-PINENE]: the cell viability worked out at 96.3%.

Turning to `CC(C)[C@@H]1CC[C@@H](C)CC1=O`, the cell viability turned out to be 102%.

Turning to `CC(=O)O[C@H]1C(=O)[C@@]2(C)[C@H]([C@H](OC(=O)c3ccccc3)[C@]3(O)C[C@H](OC(=O)[C@H](O)[C@@H](NC(=O)c4ccccc4)c4ccccc4)C(C)=C1C3(C)C)[C@]1(OC(C)=O)CO[C@@H]1C[C@@H]2O` [Paclitaxel (Taxol)], the cell viability came to 12.3%. The same measure for `CC(=O)O[C@@]12CO[C@@H]1C[C@H](O)[C@@]1(C)C(=O)[C@H](O)C3=C(C)[C@@H](OC(=O)[C@H](O)[C@@H](NC(=O)OC(C)(C)C)c4ccccc4)C[C@@](O)([C@@H](OC(=O)c4ccccc4)[C@H]21)C3(C)C` [Docetaxel (Taxotere)]: 14.7%; for `CC(=O)O[C@H]1C(=O)[C@@]2(C)[C@H]([C@H](OC(=O)c3ccccc3)[C@]3(O)C[C@H](OC(=O)[C@H](O)[C@@H](NC(=O)c4ccccc4)c4ccccc4)C(C)=C1C3(C)C)[C@]1(OC(C)=O)CO[C@@H]1C[C@@H]2O`: 11.7%; for `COc1nc(C)cnc1NS(=O)(=O)c1cccnc1-c1ccc(-c2nnco2)cc1` [Zibotentan (ZD4054)]: 71.2%. The same measure for `Nc1nccc(Oc2ccc(NC(=O)c3c[nH]cc(-c4ccc(F)cc4)c3=O)cc2F)c1Cl`: 83.2%; for `O=C1c2ccccc2C(=O)c2c(O)c(O)cc(O)c21`: 83.8%. With `O=c1c(O)c(-c2ccccc2)oc2cc(O)ccc12`, the cell viability is 107%. The same measure for `CC1(C)CC[C@]2(C(=O)O)CC[C@]3(C)C(=CC[C@@H]4[C@@]5(C)CC[C@H](O)[C@@](C)(CO)[C@@H]5CC[C@]43C)[C@@H]2C1`: 89.4%; for `COc1ccc(C(C)=O)c(OC)c1`: 91.5%. The same measure for `COC(=O)c1c(C)cc(OC(=O)c2c(C)cc(O)c(C=O)c2O)c(C)c1O`: 100%; for `O=C(NCCCNc1nc(Nc2cccc(NC(=O)N3CCCC3)c2)ncc1I)c1cccs1`: 47.6%.

For the compound `C#CC1(O)CC[C@H]2[C@@H]3CCC4=CC(=O)CC[C@@H]4[C@H]3CC[C@@]21CC` (mixture of isomers), the cell viability turned out to be 69.3%. The value for `C[C@@H]1CC[C@H]2C(C)(C)[C@H]3C[C@@]12CC[C@@]3(C)O` was 105%; that for `COc1cc2ccc(=O)oc2c(OC)c1OC` was 110%; that for `CCCCCCCCCCCCCCC(C(=O)O)C(O)(CC(=O)OC)C(=O)O` (centres undefined) was 87.8%. Regarding `CN1CCN(c2ccc3nc(-c4c(N)c5c(F)cccc5[nH]c4=O)[nH]c3c2)CC1` [Dovitinib (TKI-258)], the cell viability worked out at 26.7%.

With `COc1cc2c(cc1OC)-c1cc3ccc(OC)c(OC)c3c[n+]1CC2`, the cell viability is 95.7% and 88.9%.

As for `CC(=O)O[C@@H]1CC2C(C)(C)[C@H](O)CC[C@]2(C)C2CC[C@@]3(C)[C@H](c4ccoc4)OC(=O)C4OC43[C@@]21C` (stereo partly drawn) [alpha-DIHYDROGEDUNOL], the cell viability was 123%. The same measure for `COc1ccc(-c2coc3c(O)c(OC)ccc3c2=O)cc1`: 94.6%. The value for `CNC(=O)c1ccc(C)c(-n2c(C)cc(OCc3ccc(F)cc3F)c(Br)c2=O)c1` was 87.5%; that for `C=CC[C@@H]1/C=C(\C)C[C@H](C)C[C@H](OC)[C@H]2O[C@@](O)(C(=O)C(=O)N3CCCC[C@H]3C(=O)O[C@H](/C(C)=C/[C@@H]3CC[C@@H](O)[C@H](OC)C3)[C@H](C)[C@@H](O)CC1=O)[C@H](C)C[C@@H]2OC` was 85.3%; that for `CO[C@H]1C[C@@H]2CC[C@@H](C)[C@@](O)(O2)C(=O)C(=O)N2CCCC[C@H]2C(=O)O[C@H]([C@H](C)C[C@@H]2CC[C@@H](OC(=O)C(C)(CO)CO)[C@H](OC)C2)CC(=O)[C@H](C)/C=C(\C)[C@@H](O)[C@@H](OC)C(=O)[C@H](C)C[C@H](C)/C=C/C=C/C=C/1C` was 11%. Take `CO[C@H]1C[C@@H]2CC[C@@H](C)[C@@](O)(O2)C(=O)C(=O)N2CCCC[C@H]2C(=O)O[C@H]([C@H](C)C[C@@H]2CC[C@@H](O)[C@H](OC)C2)CC(=O)[C@H](C)/C=C(\C)[C@@H](O)[C@@H](OC)C(=O)[C@H](C)C[C@H](C)/C=C/C=C/C=C/1C`: the cell viability is 44%.

With `CO[C@H]1C[C@@H]2CC[C@@H](C)[C@@](O)(O2)C(=O)C(=O)N2CCCC[C@H]2C(=O)O[C@H]([C@H](C)C[C@@H]2CC[C@@H](O)[C@H](OC)C2)CC(=O)[C@H](C)/C=C(\C)[C@@H](O)[C@@H](OC)C(=O)[C@H](C)C[C@H](C)/C=C/C=C/C=C/1C` [Rapamycin (Sirolimus)], the cell viability was 41.5%. The same measure for `CO[C@H]1C[C@@H]2CC[C@@H](C)[C@@](O)(O2)C(=O)C(=O)N2CCCC[C@H]2C(=O)O[C@H]([C@H](C)C[C@@H]2CC[C@@H](OCCO)[C@H](OC)C2)CC(=O)[C@H](C)/C=C(\C)[C@@H](O)[C@@H](OC)C(=O)[C@H](C)C[C@H](C)/C=C/C=C/C=C/1C` [Everolimus (RAD001)]: 50.2%.

Usually cell viability stands for a read-out of living cells in per cent, often relative to untreated cells.
